We go through 58 molecules from PubChem BioAssay AID743279 (National Center for Advancing Translational Sciences (NCATS), 2014).

Molecules are shown by their SMILES. In all, about 360,000 compounds went through this assay and about 17,000 (4.7%) were called active. About 5% were inconclusive and are not listed. Shown is part of a subset that was picked to be rich in actives. A number with no mark means an inactive call. Cut-off read from the data, not from the text of the source: active = activity change below about -50%; inconclusive = mostly about -30% to -49%; inactive = weaker than that.
% is set by controls: 0 for no effect and ±100 for the full control effect.

The nature of the test: qHTS for Inhibitors of Inflammasome Signaling: IL-1-beta AlphaLISA Primary Screen. The settings on record: THP-1 LPS/ATP IL-1B secretion, 16 h; at 57.5 µM, hits give low values. An excerpt: Inflammasomes are a set of intracellular multi-protein complexes that enable autocatalytic activation of inflammatory caspases and drive the innate immune response to counter harmful agents. […] A qHTS assay, based on AlphaLISA technology, was developed to screen the Molecular Libraries Small Molecule Repository (MLSMR) to look for novel inflammasome inhibitors. The assay detects IL-1B using AlphaLISA anti-IL-1B acceptor and donor beads. A decreased emission signal, indicating reduced IL-1B secretion, is the desired outcome for this assay. NIH Chemical Genomics Center [NCGC] NIH Molecular Libraries Probe Centers Network [MLPCN] MLPCN Grant: MH095513 Assay Provider: Shyam Biswal Ph.D., Johns Hopkins University Immunity. 2012 Jul 27;37(1):85-95. PMID: 22819042 [2] Curr Pharm Des. 2012;18(16):2320-8. PMID: 22390695
Three microliters containing 3000 THP-1 cells were dispensed into the wells of solid, white, tissue culture treated Greiner 1,536-well plates. Library compounds and positive control, Glyburide, were pin-transferred (23 nL) by a Kalypsys pin-tool equipped with a 1,536-pin array, resulting in final compound concentration ranges of 2.5 nM to 57.5 uM. After 1 hr of cell culture incubation (37 °C, 5% CO2), 1 microL of 1 microg/mL lipopolysaccharide (250 ng/mL, final) and 5 mM ATP (1.25 mM, final) were added to stimulate the cells. After 16 hr of cell culture incubation with the compounds, 1.5 uL of anti-IL-1B acceptor beads (6 ug/mL, final) and biotinylated antibody (0.6 nM, final) were added to the plate, followed by a 1 hr incubation at ambient temperature. To detect the secreted IL-1B, 1.5 uL of AlphaLISA SA-Donor beads (24 ug/mL, final) were added, followed by 30 min of incubation in the dark at ambient temperature. The AlphaLISA signal was read by a PerkinElmer EnVision plate reader with an ultrasensitive luminescence detector and 1536 Plate HTS AlphaScreen aperture (excitation of 680nm and emission of 615nm).
Take `CSc1ncc(C(=O)NCCCc2ccccc2)c(C)n1`: the activity change was 0%.

As for `S=C(NCC1COc2ccccc2O1)Nc1ccc(Br)cc1` (stereo not drawn), the activity change was 0%.

Consider `CC(=O)c1nn(-c2ccccc2)c(=Nc2ccccc2)cc1C`, for which the activity change is -11%.

Regarding `Nn1c(SCC(=O)Nc2nccs2)nnc1-c1ccco1`, the activity change was -6.29%.

In the case of `O=C(Nc1cnn(Cc2ccc(Cl)cc2)c1)C1CCCC1`, the activity change is -16.9%.

`COc1ccc(Br)cc1CN(C)C(=O)C1CC(=O)N(C2CCCC2)C1` (stereo not drawn): the activity change was -16.8%.

On to `NC(=O)C1(Nc2ccc([N+](=O)[O-])cc2)CCCC1`, for which the activity change is -4.02%.

For the molecule `CCc1nc(N2CCN(C(C)=O)CC2)c2c3c(sc2n1)CCCC3`, the activity change is -1.89%.

As to `CN(O)C(=S)c1ccccc1`, the activity change was -116% (active).

As to `CCCC(C)n1[nH]c(=O)c2c(C)cc(C)nc21` (stereo not drawn), the activity change was -13.2%.

With `Cc1nn(C)cc1S(=O)(=O)N1CCN(c2ccc(F)cc2)CC1`, the activity change is 1.55%.

On to `CCOC(=O)c1ccc(COC(=O)CCc2nc(-c3ccccc3)c(-c3ccccc3)o2)cc1`, for which the activity change was 31.5%.

As for `Cc1ccc(S(=O)(=O)N2CCOCC2)cc1NC(=O)c1ccncc1`, the activity change is 6.64%.

With `CC(/C=N/NC(=O)c1cc(-c2ccc3ccccc3c2)n[nH]1)=C\c1ccco1`, the activity change is -29.4%.

In the case of `COC(=O)c1c(NC(=O)COc2ccc(Cl)cc2Cl)sc2c1CC(C)(C)NC2(C)C`, the activity change is -99.6% (active).

For the molecule `CC1CCN(S(=O)(=O)c2ccc3c(c2)n(C)c(=O)n3C)CC1`, the activity change was -8.4%.

Turning to `Cc1ccccc1S(=O)(=O)NC(=O)C1(C)CCN1C(=O)Cc1ccc(Cl)cc1Cl` (stereo not drawn), the activity change is -18.4%.

Turning to `COc1ccccc1C(=O)NC(=S)Nc1ccc(N2CCOCC2)cc1`, the activity change is -16.4%.

As to `COc1cccc(C2c3[nH]c4ccccc4c3CCN2Cc2cccc(C)n2)c1` (stereo not drawn), the activity change is -5.35%.

As to `COc1cc(C2C(C#N)=C(N)Oc3n[nH]c(-c4ccccn4)c32)cc(OC)c1OC` (stereo not drawn), the activity change was 1.38%.

As to `CCc1ccccc1OCC(=O)Nc1nnc(C2CC2)s1`, the activity change was -16.9%.

Consider `COc1ccc(CCNC(=O)C(Sc2ccccn2)c2ccccc2)cc1OC` (stereo not drawn), for which the activity change is -6.65%.

Consider `COc1ccc(NC(=O)CN(C)C(=O)CNC(=O)C2CCCCC2)cc1`, for which the activity change entry is “inactive”.

As to `CCOc1cc(/C=N/NC(=O)CN2CCCCC2)ccc1O`, the activity change is 2.69%.

Turning to `CCOC(=O)CC(=O)CSc1nc(-c2ccccc2)cc(-c2ccc(Cl)cc2)c1C#N`, the activity change was 6.24%.

For `CC(C)c1ccc(NC(=S)NNc2ccc(Cl)c(C(=O)O)c2)cc1`, the activity change is 20.7%.

On to `CC(C)C[C@@H]1Cc2[nH][nH]c(=O)c2[C@H](CCc2ccccc2)O1`, for which the activity change was -2.24%.

`Cc1nn(-c2ccccn2)c2c1C(c1ccncc1)C1=C(CC(C)(C)CC1=O)N2` (stereo not drawn): the activity change is -7.64%.

Turning to `Cc1cccc(NC(=O)c2ccc(COc3ccccc3[N+](=O)[O-])o2)n1`, the activity change was 6.94%.

Turning to `Cc1ccc(S(=O)(=O)N2CCOCC2)cc1NC(=O)CSc1nnc(N)s1`, the activity change was 18.9%.

For the molecule `COc1ccc(N2CC(C(=O)NCCN3C(=O)S/C(=C\c4cccnc4)C3=O)CC2=O)c(OC)c1` (stereo not drawn), the activity change was -26.5%.

With `O=C1[C@@H](c2ccccc2)[C@@H](c2ccccc2)N1c1cccnc1`, the activity change is -68.8% (active).

As to `c1ccc(C[C@H]2CNCCN2CCC23CC4CC(CC(C4)C2)C3)cc1`, the activity change was -74.5% (active).

Turning to `CCOc1ccccc1NC(=S)C(=C([O-])c1ccc2c(c1)OCCO2)[n+]1ccc(CC)cc1`, the activity change is 3.49%.

Consider `CNc1ccc([N+](=O)[O-])cc1C(=O)O`, for which the activity change was 12.5%.

`CCOc1ccc(-c2ccc(SCC(=O)N3CCOCC3)nn2)cc1`: the activity change is 71%.

As for `Cc1ccccc1CS(=O)(=O)CC1(O)CCN(C(=O)c2cccc(C(F)(F)F)c2)CC1`, the activity change was 9.6%.

With `NC(N)=Nc1nc(-c2ccccc2)c2cc(Cl)ccc2n1`, the activity change is -81.6% (active).

In the case of `C=CCN1CCN(c2ccncc2S(=O)(=O)N2CCN(C)CC2)CC1`, the activity change is -7.51%.

As to `COc1cccc(NC(=O)CN(C)C(=O)CSC(=S)N2CCCC2)c1`, the activity change was 6.49%.

As for `COc1ccccc1C(=O)N(C1=NC(C)CS1)c1ccc(Cl)cc1` (stereo not drawn), the activity change was -80.7% (active).

In the case of `O=C(NNC(=O)c1ccc(-c2ccccc2)cc1)Nc1ccccc1`, the activity change was -8.29%.

As for `O=C(CCCN1C(=O)CCC1=O)Nc1ccc(Cl)c(C(F)(F)F)c1`, the activity change is 3.74%.

Consider `CCOC(=O)[C@]12CCC=C1N(Cc1ccco1)C(=O)[C@H](CC(=O)N1CCSCC1)C2`, for which the activity change is -5.81%.

On to `COc1ccc(NC(=O)C2(C)Cc3c(-c4cccc(NC(C)=O)c4)ccnc3O2)cc1OC` (stereo not drawn), for which the activity change is -4.57%.

As for `Nc1nc(NCCCN2CCOCC2)nc(Nc2ccccc2)c1[N+](=O)[O-]`, the activity change was -59.1% (active).

As for `CCO/N=C(/C)c1c(O)cc(-c2ccccc2)n(-c2ccccc2)c1=O`, the activity change was 17.3%.

As for `Cc1cc(C)c(-c2c(O)c3ccccc3n(C)c2=O)c(C)c1`, the activity change was 13%.

For the molecule `Cc1cccc2[nH]c(CN(C)C(=O)C3CCC(=O)N(CCc4ccccc4)C3)nc12` (stereo not drawn), the activity change was 0%.

For `NS(=O)(=O)c1ccc(NC(=O)COC(=O)CCc2c[nH]c3ccccc23)cc1`, the activity change is 0%.

Regarding `CSc1ccccc1NC(=O)c1ccc2c(c1)CCN2S(C)(=O)=O`, the activity change is -9.72%.

`COc1cccc(-c2sc3ccc(OC)cc3c2-c2ccc(OCCN3CCCCC3)cc2)c1`: the activity change was -3.91%.

`Cc1ccc(C)c(OCCC(=O)OCC(=O)NC(=O)NCc2ccccc2)c1`: the activity change is -87.8% (active).

Regarding `O=C(NCc1cccc(C(F)(F)F)c1)c1ccc2sc(COCCO)nc2c1`, the activity change is 28.9%.

Consider `Cc1ccc(C)c(-n2c(SCC(=O)O)nc3sc4c(c3c2=O)CCCC4)c1`, for which the activity change was 0.0998%.

`Cc1ccc(C(=O)NC(C)C(c2cccs2)N2CCOCC2)cc1C` (stereo not drawn): the activity change is -9.25%.

As for `OCC1(CCOc2ccccc2)CCN(Cc2cn[nH]c2-c2ccccc2)CC1`, the activity change is -2.13%.

Consider `Cc1ccc(-n2cc(CN(C)Cc3nccn3C)c(-c3cccc(C)c3)n2)cc1`, for which the activity change was -85.3% (active).
